According to the supplement of paper PMC6555819:

Columns and labels:
Test in all cases: PBM binding z-score (relative to random genomic background probes); higher = stronger binding; sequences stand for … in GC…GCGATTGACAGCGTAGAATGAAGG
[1] = system: FXR:RXRa (NR concentration 270 nM, RXRa partner concentration 90 nM)
Procedure, shortened: (§1)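 Binding z-scores take random background probes as their reference. They come from custom Agilent 4×180K protein-binding microarrays incubated 1 h with ligand-free nuclear receptor dimers, with antibodies against each partner (one per run) detecting binding. Scanned fluorescence was regression-normalized.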

[2] = system: LXRa:RXRa (NR concentration 270 nM, RXRa partner concentration 90 nM)
Procedure, shortened: as §1

[3] = system: LXRa homodimer (NR concentration 270 nM)
Procedure, shortened: as §1

[4] = system: LXRb:RXRa (NR concentration 270 nM, RXRa partner concentration 90 nM)
Procedure, shortened: as §1

[5] = system: LXRb homodimer (NR concentration 270 nM)
Procedure, shortened: as §1

[6] = system: PPARa:RXRa (NR concentration 270 nM, RXRa partner concentration 90 nM)
Procedure, shortened: as §1

[7] = system: PPARg:RXRa (NR concentration 180 nM, RXRa partner concentration 90 nM)
Procedure, shortened: as §1

[8] = system: PPARg:RXRa 270nM:90nM, anti-RXR (NR concentration 270 nM, RXRa partner concentration 90 nM)
Procedure, shortened: as §1

[9] = system: PPARg:RXRa 30nM:10nM, anti-RXR (NR concentration 30 nM, RXRa partner concentration 10 nM)
Procedure, shortened: as §1

[10] = system: PPARg:RXRa 90nM:30nM, anti-RXR (NR concentration 90 nM, RXRa partner concentration 30 nM)
Procedure, shortened: as §1

[11] = system: PPARg:RXRa DBDmut IVT, anti-RXR (DBD mutation: RXRa K156A/R161A, NR concentration 270 nM, RXRa partner concentration 90 nM)
Procedure, shortened: as §1

[12] = system: PPARg:RXRa IVT, anti-PPARg (NR concentration 270 nM, RXRa partner concentration 90 nM)
Procedure, shortened: as §1

[13] = system: PPARg DBDmut:RXRa IVT, anti-PPARg (DBD mutation: PPARg1 K132A/R137A, NR concentration 270 nM, RXRa partner concentration 90 nM)
Procedure, shortened: as §1

[14] = system: PPARg DBDmut IVT, anti-PPARg (DBD mutation: PPARg1 K132A/R137A, NR concentration 270 nM)
Procedure, shortened: as §1

[15] = system: PPARg homodimer (NR concentration 180 nM)
Procedure, shortened: as §1

[16] = system: PXR:RXRa (NR concentration 270 nM, RXRa partner concentration 90 nM)
Procedure, shortened: as §1

[17] = system: PXR homodimer (NR concentration 270 nM)
Procedure, shortened: as §1

[18] = system: RARa:RXR (NR concentration 270 nM, RXRa partner concentration 90 nM)
Procedure, shortened: as §1

[19] = system: RARa homodimer (NR concentration 270 nM)
Procedure, shortened: as §1

[20] = system: RARb:RXRa (NR concentration 270 nM, RXRa partner concentration 90 nM)
Procedure, shortened: as §1

Sequence	PBM binding z-score [1]	PBM binding z-score [2]	PBM binding z-score [3]	PBM binding z-score [4]	PBM binding z-score [5]	PBM binding z-score [6]	PBM binding z-score [7]	PBM binding z-score [8]	PBM binding z-score [9]	PBM binding z-score [10]	PBM binding z-score [11]	PBM binding z-score [12]	PBM binding z-score [13]	PBM binding z-score [14]	PBM binding z-score [15]	PBM binding z-score [16]	PBM binding z-score [17]	PBM binding z-score [18]	PBM binding z-score [19]	PBM binding z-score [20]
CGTCCAAGGTCAAAGGTCGGTGAAGAGATGACGG	7.72	5.78	1.27	5.08	0.738	7.01	9.09	7.29	6.65	7.6	3.9	5.09	0.166	-0.0129	2.61	5.91	0.774	7.5	0.478	5.68
AGTCAAAGTTCATCTAGGTAACCTAAGATATGCT	6.25	6.2	6.02	4.02	2	4.99	6.33	6.35	3.52	5.54	0.989	3.71	1.38	1.29	3.22	5.34	6.67	3.84	1.21	4.88
TATACAGGGTCAATGGCCAGAGTACGAATGTCGA	5.92	5.45	1.39	3.89	2.05	5.16	5.11	4.94	2.12	3.87	1.79	3.99	1.48	1.03	1.97	3.23	0.633	3.75	0.771	4.05
AGTGAAAGTTCATCTAGGTAACGTAAGATATGCT	5.95	5.92	5.06	3.56	1.86	4.52	5.39	5.5	2.65	4.84	0.529	3.41	1.8	1.64	2.58	4.68	6.78	3.24	1.4	4.63
AGAATGAGGTTATAAAGATCAGGGAATTGCGGTC	1.45	1.31	0.315	1.17	0.00236	2.65	1.58	2	0.752	1.52	2.13	2.04	0.947	0.696	1.14	1.2	0.572	1.58	0.211	1.32
ACTAGCAGGCCAAGGGTCAGTCAAGATTAGTCCG	1.44	1.16	-0.0253	1.33	-0.691	3.79	6.42	6.45	5.89	6.62	0.997	2.79	-0.401	-0.926	1.54	1.69	-0.439	2.56	-0.0893	2.85
TCTCGGAGGACACGAATGTCAGAGCTTTCCAGAG	0.579	-0.0398	-0.547	-0.175	-0.958	0.22	-0.0172	0.69	1.96	1.29	1.02	-0.236	-0.725	-1.02	-0.998	-0.181	-0.893	-0.129	-0.458	1.47
ATCTCTCGGTAACCAAGTTCAGTGAATGCCGAAC	0.00199	0.567	1.33	0.672	0.975	0.668	-0.0283	0.289	-0.287	0.0566	-0.264	0.594	0.5	0.409	0.702	1.85	1.8	0.427	0.774	0.997
TGAATGAGGTTAAAGATCCGGGAACGTGGCGTCG	2.36	1.91	-0.227	1.13	0.309	3.14	2.27	3.37	1.55	2.9	2.22	2.41	0.774	0.25	0.436	1.11	-0.152	1.84	-0.669	1.72
CCTCCGAGGACAGAAGGTCAGAGCTGTCCGCTTT	1.46	1.7	0.408	1.37	-0.149	1.89	-0.0299	0.869	-0.46	0.274	-0.16	0.312	-1.35	-1.76	2.39	1.76	0.0922	2.49	1.09	3.23
CCGACTGGGGGAAAGGTTACCATACTCAGTACGA	1.81	2.38	0.42	3.4	3.72	5.42	9.9	9.24	8.87	9.88	2.52	5.31	3.53	3.07	1.86	2.63	0.241	3.24	0.206	2.04
ACTGACAGGTGAGTGAAGGTAACTCAGCTGGACG	0.406	0.0865	-0.418	-0.453	-0.767	0.153	0.398	0.0745	-0.305	-0.0738	0.237	1.07	0.18	-0.257	-0.647	-0.21	-0.633	0.381	-0.0244	0.482
CCTGCTAGGTCCATGGTCAGCTAAAGCAGCTCGC	-0.648	-0.658	-0.744	-0.958	-0.563	-0.447	-0.772	-0.287	-1.2	-0.648	-0.414	-0.603	-1.47	-1.26	-0.704	-0.449	-1	-0.64	-1.05	0.441
GCGACTGGGGAAAAGCAGGTTACCATAAGGTTGG	-0.282	-0.412	-0.496	0.0547	-1.04	0.442	0.406	0.154	-0.554	0.0241	0.483	0.632	-0.499	-1.11	0.255	-0.0375	-0.35	0.407	-0.675	-0.16
TGTCAAAATTCAAAGGTAACGTAAGTATCCACAC	0.567	0.663	-0.00824	0.809	0.161	1.13	0.99	1.47	0.972	1.39	-0.0151	1.31	0.599	1.21	0.821	0.362	0.426	1.04	0.683	0.953
TCGAGTAGGTTAGTCGTGGCATTCAGCCAACATA	-0.318	-0.31	-0.35	-0.47	-1.11	0.293	-0.232	0.763	1.36	0.958	2.28	1.66	-0.875	-1.07	-0.343	-0.558	-0.596	-0.421	-0.619	-0.00522
GCTTGTACATCAAGGTTAAGAAAGACTAAGCTAA	0.247	0.691	-0.229	0.559	-0.133	0.96	0.118	0.299	-0.184	0.084	-0.0633	0.772	0.219	-0.0385	0.116	0.266	-0.152	0.856	0.262	0.882
CCGACTGGGTCATAAGGTTACCATAAGCCAGCCC	2.99	3.47	-0.00526	2.23	-0.614	4.14	5.19	5.46	2.95	4.86	5.16	5.58	0.678	0.517	2.93	2.45	0.189	4.18	0.218	3.38
AGTCAAAGTTCAGGACGAGGTAACGTAAAGCACG	3.82	3.74	0.999	1.93	0.286	3.46	4.47	4.95	2.17	3.94	-0.443	2.06	0.129	0.321	1.91	2.94	0.827	2.8	0.702	4.26
GCTTGTCGATCAAGGTTAAGAAAGACTAAGCTAA	0.467	0.896	-0.687	0.589	-0.963	1.17	-0.154	0.57	0.0048	0.112	-0.33	0.582	0.163	0.0381	-0.626	0.592	-0.652	0.89	-0.654	0.682
ACTAGTTGGTCAGCTGAGATCACACACAATTCGG	-0.123	-0.166	-0.172	0.118	0.186	-0.138	0.977	0.171	0.202	0.195	0.753	0.741	1.02	0.509	-0.286	0.0807	-0.161	0.321	0.12	0.946
CTCGAAAGGTCGTGCTCAGGTTAGTATACCAAAC	5.58	4.22	0.511	3.78	0.719	5.12	2.57	3.75	0.966	2.37	0.848	1.77	0.0664	0.423	2.46	3.94	0.392	4.55	0.346	4.09
CCAACTAGGTCAGAACAGGACAGTGAAGGATGAT	1.3	1.41	0.28	0.911	0.446	2.61	4.46	3.56	1.37	2.8	6.64	6.66	2.08	1.17	1.73	1.13	0.914	2.07	1.58	2.98
GCTTACGGGTCAAAGATTATAGCATGAATAGAAT	5.74	3.66	-0.0414	3.8	0.557	5.34	6.3	6.09	3.92	5.77	3.85	3.76	1.41	1.16	1.35	3.23	-0.0668	4.47	0.373	3.39
AGAACGAGGGCAGGCTGAGTTGATAGCAGAGTAG	-0.312	-0.562	-0.661	-0.676	-1.05	0.187	0.64	0.432	-0.189	-0.155	2	1.53	0.0574	-0.0164	-0.517	0.169	-0.0945	-0.281	-0.536	1.63
CCTACTGGGCCATCGGGTCATTGATATCAACGTT	1.37	1.03	-0.0763	1.51	-0.423	3.29	3.03	4.12	1.34	3.22	3.69	5	0.365	-0.0654	1.81	1.9	-0.0623	2.47	-0.279	1.9
CGAACTAGGTCTGAACAGGACAGTGAAGGATGAT	-0.499	-0.813	-0.618	-0.891	-0.912	-0.134	0.652	-0.276	-0.221	-0.128	1.88	0.996	-0.255	-0.111	-0.44	-0.688	-0.469	-0.635	-0.454	-0.192
GTTGCTAGGTCAGGTTGGTCAGCTAACGGGTACG	1.81	1.32	0.459	0.947	0.434	1.68	0.88	1.31	-0.115	0.452	2.88	3.16	0.283	-0.614	1.29	0.651	0.178	0.933	0.798	3.4
ATATGTAGGTTACATCCCGGTCATTCAGGCTATG	1.09	3.77	3.88	1.83	1.18	3.66	4.96	4.25	1.8	3.35	7.52	7.38	2.01	2.46	1.78	1.39	0.762	1.6	0.487	1.99
